Drawing on PubChem BioAssay, this text covers composite z-score, z-score and composite Z-score for six compounds.

SMILES strings stand for the structures. Active and inactive are the calls of the source.

Test [1] deals with Human papillomavirus type 1a protein E7 (residues 44-93). Nature of the test: small molecules binding HPV E7 44-93 – biochemical, small-molecule microarray, residues 44-93, 635 nm fluorescence, primary screen (AID 1108).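 Further: E7 fragment applied at 1 µg/mL in TBST for 1 h at 4 C; score combines spot fluorescence with its signal to noise ratio.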 To be noted: fluorescence 635 nm, higher = more signal.
Test [2] can be described thus: hepatitis C replication reporter changes, two-sided – Huh7 cells, luciferase reporter, HCV replication inhibitor project, primary screen (AID 1109).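 Further: huh7 hepatoma cells harbouring a luciferase neomycin HCV replicon reporter; luciferase luminescence as measure of HCV replicon replication; test concentration not given here.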 To be noted: Huh7 HCV replicon luciferase reporter, 48 h; higher = more signal. (In general: Reporter assays use an easily measured gene product as a stand-in for the process of interest.)
In test [3] the target is Left-right determination factor 2 (Homo sapiens) (UniProt O00292). Put plainly: small molecules binding LEFTY2 protein – biochemical, small-molecule microarray, 635 nm fluorescence scan, primary screen (AID 1110). The note with it: higher = more signal.
Left-right determination factor 2 (Homo sapiens), sequence (O00292 whole entry, looked up): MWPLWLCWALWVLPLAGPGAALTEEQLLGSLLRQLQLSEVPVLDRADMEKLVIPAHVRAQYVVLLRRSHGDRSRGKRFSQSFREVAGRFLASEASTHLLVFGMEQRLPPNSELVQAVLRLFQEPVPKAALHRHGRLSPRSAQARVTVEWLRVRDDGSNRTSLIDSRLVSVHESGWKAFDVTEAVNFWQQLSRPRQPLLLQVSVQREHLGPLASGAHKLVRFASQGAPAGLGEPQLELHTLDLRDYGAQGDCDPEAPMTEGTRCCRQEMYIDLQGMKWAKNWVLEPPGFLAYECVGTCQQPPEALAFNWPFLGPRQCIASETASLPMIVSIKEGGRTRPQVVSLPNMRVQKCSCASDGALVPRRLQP
Test [4] has as its target Calmodulin-1 (Homo sapiens) (UniProt P0DP23). Nature of the test: small molecules binding calmodulin-1 with EGTA – biochemical, small-molecule microarray, Cy5-labelled CALM1, profiling panel (AID 1111).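 Further: labelled calmodulin applied in Tris saline Tween buffer holding calcium plus EGTA and DTT.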 The note with it: Cy5-CALM1 binding fluorescence, higher = more signal.
The target is the same in test [5]. Nature of the test: small molecules binding Ca-loaded calmodulin-1 – biochemical, small-molecule microarray, Cy5-labelled CALM1, plus calcium, artefact control for SMM control-protein annotation, profiling panel (AID 1112).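 Further: score merges spot fluorescence with signal to noise from triplicate slides.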 The note with it: Cy5-CALM1 binding fluorescence, higher = more signal.
The nature of test [6]: probe aWnt5a binding to arrayed compounds – biochemical, biotinylated probe, 635/667 nm fluorescence, primary screen (AID 1113).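 Further: score merges 667 nm fluorescence intensity with signal-to-noise per printed feature.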 To be noted: small-molecule microarray, higher = more signal.
Test [7] in a line: probe aShh binding to arrayed compounds – biochemical, biotinylated probe, 635/667 nm fluorescence, primary screen (AID 1114).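 Further: probe is biotin-labelled aShh protein from a stem cell growth factor screen; measures binding of labelled protein to compounds printed on the slide; score merges feature fluorescence at 667 nm with signal-to-noise.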 The note with it: small-molecule microarray, higher = more signal.
Test [8] in a line: probe aNog binding to arrayed compounds – biochemical, biotinylated probe, 635/667 nm fluorescence, primary screen (AID 1115).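 Further: probe is biotinylated aNog protein used at 0.15 µg/mL for 1 h at 4 C; z-score combines 667 nm fluorescence of each spot with its signal to noise.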 The note with it: small-molecule microarray, higher = more signal.
Test [9] concerns the target Torsin-1A-interacting protein 1 (Homo sapiens) (UniProt Q5JTV8). Put plainly: compound microarray binding of lysate hLAP1 – cell lysate, small-molecule microarray, COS7 lysate, 635/667 nm fluorescence, primary screen (AID 1116). To be noted: 635 nm fluorescence, higher = more signal.
In test [10] the target is Alpha-bungarotoxin (Bungarus multicinctus) (UniProt P60615). Nature of the test: compounds binding labelled alpha-BTX control protein – biochemical, small-molecule microarray, Alexa647 label, 635/667 nm fluorescence, artefact control for SMM control protein annotation, profiling panel (AID 1117). To be noted: alpha-BTX-A647 binding fluorescence, higher = more signal.
Alpha-bungarotoxin (Bungarus multicinctus), sequence (P60615 whole entry, looked up): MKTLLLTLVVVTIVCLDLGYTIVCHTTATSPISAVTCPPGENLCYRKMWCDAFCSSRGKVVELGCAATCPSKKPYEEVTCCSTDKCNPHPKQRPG
For another test, the target named is Albumin (Bos taurus) (UniProt P02769). Nature of the test: compounds binding labelled BSA control protein – biochemical, small-molecule microarray, Alexa647 label, 635/667 nm fluorescence, artefact control for SMM control protein annotation, profiling panel (AID 1118).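 Further: score merges 667 nm emission intensity and signal-to-noise per printed compound spot.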 To be noted: BSA-A647 binding, fluorescence 635 nm, higher = more signal.
Albumin (Bos taurus), sequence (P02769 whole entry, looked up): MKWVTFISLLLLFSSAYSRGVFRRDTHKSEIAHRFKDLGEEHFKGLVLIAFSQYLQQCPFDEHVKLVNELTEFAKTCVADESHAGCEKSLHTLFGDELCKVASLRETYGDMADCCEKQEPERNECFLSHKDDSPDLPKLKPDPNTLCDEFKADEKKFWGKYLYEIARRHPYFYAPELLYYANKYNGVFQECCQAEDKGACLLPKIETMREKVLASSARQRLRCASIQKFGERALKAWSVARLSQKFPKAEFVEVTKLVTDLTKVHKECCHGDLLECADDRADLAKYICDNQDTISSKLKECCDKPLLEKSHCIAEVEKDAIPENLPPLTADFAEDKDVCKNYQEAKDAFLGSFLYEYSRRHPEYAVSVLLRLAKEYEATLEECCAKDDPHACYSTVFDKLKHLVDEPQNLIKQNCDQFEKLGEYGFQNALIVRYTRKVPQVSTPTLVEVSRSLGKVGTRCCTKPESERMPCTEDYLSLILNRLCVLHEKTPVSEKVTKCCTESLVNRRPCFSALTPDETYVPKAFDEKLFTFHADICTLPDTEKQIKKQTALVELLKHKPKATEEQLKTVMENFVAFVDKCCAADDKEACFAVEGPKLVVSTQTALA
Test [11] in a line: probe aXIP binding to arrayed compounds – biochemical, NeuroSMM set, 635/667 nm fluorescence, primary screen (AID 1119).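 Further: probe is the protein aXip251-270 applied at 1 µg/mL to compound-printed slides; binding of probe to printed compounds measured as 667 nm fluorescence plus signal to noise.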 To be noted: small-molecule microarray, higher = more signal, called active from +8 up or from −8 down.
A short description of test [12]: probe aNOTCH3 binding on compound microarray – biochemical, small-molecule microarray, 635/667 nm fluorescence, primary screen (AID 1120).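 Further: probe is a biotin-tagged antibody raised against NOTCH3 rather than NOTCH3 protein; score merges spot fluorescence near 667 nm with spot signal to noise.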 The note with it: higher = more signal.
A short description of test [13]: probe aNOTCH2 binding on compound microarray – biochemical, small-molecule microarray, 635/667 nm fluorescence, primary screen (AID 1121).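 Further: score merges feature fluorescence read at 667 nm with its signal to noise.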 The note with it: higher = more signal.
For test [14], the target named is Carbonic anhydrase 2 (Homo sapiens) (UniProt P00918). Put plainly: compounds binding carbonic anhydrase 2 – biochemical, small-molecule microarray, Alexa647-labelled CAII, profiling panel (AID 1122). To be noted: CAII-A647 binding fluorescence, higher = more signal.
Test [15] in a line: COS7 lysate on small-molecule microarray, probe aHis, 635 nm (AID 1123).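 Further: z-score combines 667nm fluorescence intensity with signal-to-noise per printed compound spot.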 The note with it: COS7 cell lysate, fluorescence, higher = more signal.
Test [16] in a line: probe aLAP1 signal on lysate-treated microarray – cell lysate, small-molecule microarray, COS7 lysate, primary screen (AID 1124).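 Further: lysate comes from COS7 cells expressing LAP1 and is applied at 0.3 µg/mL; score merges spot fluorescence near 667 nm with signal-to-noise over triplicate slides.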 The note with it: probe aLAP1, fluorescence, higher = more signal.
The test system of another test is Sam68 (KHDRBS1). Nature of the test: compounds binding KHDRBS1 protein – biochemical, small-molecule microarray, 635 nm fluorescence, primary screen (AID 1125).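 Further: score merges 667 nm channel intensity with signal to noise over triplicate slides.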 The note with it: higher = more signal.
The subject of test [17] is Chordin-like protein 2 (CHRDL2). Nature of the test: compounds binding chordin-like 2 – biochemical, small-molecule microarray, 635 nm fluorescence, primary screen (AID 1126).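 Further: printed compound slides probed with Chrdl2 protein at 4 µg/mL for 1 h at 4 C; score merges 667 nm emission intensity with signal to noise over three replicate slides.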 To be noted: fluorescence 635 nm, higher = more signal.
Test [18] has as its target Concanavalin-A (Canavalia ensiformis) (UniProt P02866). Put plainly: compounds binding concanavalin A lectin – biochemical, small-molecule microarray, Alexa647 label, 635 nm, artefact control for SMM control protein annotation, primary screen (AID 1127).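 Further: z combines 667 nm emission intensity with signal-to-noise across three replicate slides.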 To be noted: ConA-A647 binding fluorescence, higher = more signal.

Concanavalin-A (Canavalia ensiformis), sequence (P02866 whole entry, looked up): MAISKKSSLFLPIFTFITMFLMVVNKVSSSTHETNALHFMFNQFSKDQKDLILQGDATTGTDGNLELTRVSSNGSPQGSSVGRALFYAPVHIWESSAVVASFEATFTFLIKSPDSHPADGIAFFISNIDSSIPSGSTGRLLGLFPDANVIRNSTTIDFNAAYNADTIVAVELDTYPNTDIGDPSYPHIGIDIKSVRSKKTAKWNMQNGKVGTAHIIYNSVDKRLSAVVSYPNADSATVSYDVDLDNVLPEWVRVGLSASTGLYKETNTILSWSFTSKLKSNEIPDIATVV
Torsin-1A-interacting protein 1 (Homo sapiens), sequence (Q5JTV8 whole entry, looked up): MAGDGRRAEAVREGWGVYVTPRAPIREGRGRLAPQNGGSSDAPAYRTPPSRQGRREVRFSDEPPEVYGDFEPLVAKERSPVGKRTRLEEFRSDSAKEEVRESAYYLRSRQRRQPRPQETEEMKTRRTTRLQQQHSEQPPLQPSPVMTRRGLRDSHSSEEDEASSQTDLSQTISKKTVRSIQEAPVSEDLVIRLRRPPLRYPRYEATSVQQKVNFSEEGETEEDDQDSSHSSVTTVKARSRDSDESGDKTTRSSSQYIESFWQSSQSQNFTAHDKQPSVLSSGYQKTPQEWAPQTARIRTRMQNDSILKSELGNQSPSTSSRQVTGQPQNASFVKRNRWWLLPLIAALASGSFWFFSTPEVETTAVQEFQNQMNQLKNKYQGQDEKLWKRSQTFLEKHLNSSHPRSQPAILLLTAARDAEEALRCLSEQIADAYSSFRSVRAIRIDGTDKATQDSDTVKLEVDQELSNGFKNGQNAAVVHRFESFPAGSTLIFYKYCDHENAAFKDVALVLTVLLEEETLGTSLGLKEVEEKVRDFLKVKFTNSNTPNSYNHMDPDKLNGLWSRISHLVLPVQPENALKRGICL

For `C=C(C(=O)CC[C@H](OC(C)=O)c1ccccc1OCCO)C(C)C`, the composite z-score in [1] was -0.949; in test [3], -0.343; in test [4], -0.296; in test [5], -1.33; in [6] it was -0.119; in test [7] it was -0.352. Further, the composite z-score in [8] is -0.124; in test [9] it was 4.35; in [10], -0.423; with Albumin (Bos taurus), 0.0421; in test [12] it was 0.029; in [13], -0.0325. Besides, the composite z-score was -0.371 in test [14]; -0.754 in test [15]; 1.87 in [16]; -0.4 with Sam68 (KHDRBS1); -0.163 in test [17]; -0.104 in test [18]. The z-score in [2] was -4.51. In test [11], the composite Z-score is -0.361 (inactive).

As to `CCOC(=O)C[C@H]1[C@H](OC(=O)c2ccc(C(=O)c3ccccc3)cc2)[C@@H](NC(=O)c2ccccc2)c2cc(OCCCO)ccc2N1C(=O)c1ccccc1`, the composite z-score in test [1] is 1.09; in test [3], 0.224; in [4], 0.461; in test [5], 0.168; in test [6] it was 0.0102; in test [7], -0.0769. In addition, the composite z-score in [8] is -0.234; in [9], 0.63; in [10] it was 0.872; in the test with Albumin (Bos taurus), 0.754; in [12], 0.184; in test [13], -0.108. In addition, the composite z-score in [14] was 0.171; in [15], 0.702; in test [16], -0.115; in the test with Sam68 (KHDRBS1) it was 1.23; in test [17] it was 0.17; in [18], 0.82. In test [2], the z-score is -1.33. In addition, in [11], the composite Z-score was 0.607 (inactive).

On to `CC1CC/C=C\[C@H]2OC34C=CCN(c5ccc6ccccc6c5)C(=O)[C@H]3N(CCO)C(=O)[C@@H]4C2C(=O)O1` (stereo not given in full), for which the composite z-score was -0.619 in test [1]; -2.09 in test [3]; -0.832 in test [4]; -0.202 in test [5]; -0.205 in test [6]; 0.192 in [7]. The composite z-score in test [8] was 0.831; in test [9], 3.26; in test [10] it was -1.01; in the test with Albumin (Bos taurus), 0.653; in test [12], -0.19; in test [13] it was -0.0903. Besides, the composite z-score is 0.829 in test [14]; 0.275 in test [15]; 0.758 in test [16]; 0.0573 in the test with Sam68 (KHDRBS1); -0.628 in test [17]; -1.12 in test [18]. Moreover, the z-score in test [2] is -0.626. Besides, the composite Z-score in test [11] was 0.0214 (inactive).

On to `C=CCC(OC(C)=O)[C@@H]1[C@@H](N(Cc2ccc(-c3cccc(C(F)(F)F)c3)o2)C(=O)Cc2ccc(OC)cc2)c2cc(OCCCO)ccc2N1C(=O)c1ccc2ccccc2c1` (stereo not given in full), for which the composite z-score in [1] is -0.759; in test [3], -0.394; in test [4] it was -0.477; in test [5], -0.506; in test [6] it was -0.124; in test [7], -0.214. For the same compound, the composite z-score is -0.261 in test [8]; -0.157 in test [9]; -0.0185 in [10]; 0.268 in the test with Albumin (Bos taurus); 0.0423 in test [12]; -0.131 in [13]. For the same compound, the composite z-score in test [14] is 0.228; in test [15], 1.14; in [16], -0.0744; in the test on Sam68 (KHDRBS1), -0.651; in test [17] it was -0.0916; in test [18] it was -0.471. Further, the z-score in test [2] was determined as 0.613. Besides, the composite Z-score in [11] was -0.616 (inactive).

For the compound `[N-]=[N+]=NCc1ccccc1[C@@H]1OC(c2ccc(OCCCO)cc2)=N[C@]1(CCS(=O)(=O)c1ccccc1)C(=O)N1CCOCC1`, the composite z-score is 1.41 in test [1]; -0.141 in [3]; 1.72 in [4]; 0.443 in [5]; 0.0357 in [6]; 0.0381 in test [7]. Further, the composite z-score in [8] stood at 0.113; in test [9], 2; in [10] it was 2.04; with Albumin (Bos taurus) it was 0.923; in test [12] it was 0.391; in test [13] it was 0.104. The composite z-score is 0.513 in test [14]; 2.62 in test [15]; 0.254 in [16]; 1.3 in the test with Sam68 (KHDRBS1); -0.213 in test [17]; 1.19 in [18]. Moreover, the z-score in test [2] was -1.82. Further, in test [11], the composite Z-score was -0.244 (inactive).

With `COc1ccc(CCNC(=O)[C@@]2(c3ccc([N+](=O)[O-])cc3)CC(=O)N(CC34CC5CC(CC(C5)C3)C4)[C@@H]2c2ccc(CO)cc2I)cc1`, the composite z-score in test [1] is 1.38; in [3] it was 0.261; in test [4], 0.408; in [5] it was -0.266; in [6] it was -0.0643; in [7], -0.312. Further, the composite z-score in test [8] was 0.769; in [9], 0.757; in test [10], 0.962; with Albumin (Bos taurus) it was -0.367; in [12] it was -0.332; in [13] it was -0.214. Besides, the composite z-score in test [14] turned out to be 0.0976; in test [15] it was 2.27; in test [16], 0.283; in the test with Sam68 (KHDRBS1), 0.925; in test [17], 0.394; in [18], 0.834. Also, the z-score in test [2] was -3.41. Also, the composite Z-score in test [11] is -0.355 (inactive).
